# Screening data (PubChem)
# TTR transcr act: increases transthyretin transcription; actives 1.3% (n = 92,000); SH-SY5Y TTR promoter Gaussia luciferase, luminescence; 100% = recombinant luciferase protein wells; AID 1117267; activation, % at 16.7 µM;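 active = activation above the mean of all tested compounds plus 3 SD, cut at about 9.5% in these data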;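 note: cells exposed to compounds for one day before reading; 0% = median of all test compound wells on the plate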
# TTR inh HuH7: counter-screen for TTR activators: TTR transcription inhibitors in HuH7 cells | HuH7 TTR promoter-Gaussia luciferase reporter, luminescence | inhibition, % at 16.7 µM | AID 1117279 | shares compounds with TTR transcr act | actives 4% (n = 1,100);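 active = average inhibition above the solvent-only control wells' mean plus 3 SD, cut at about 15% in these data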;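 note: 0% = cells with DMSO only and 100% = cells with inhibitor control FD; inhibitors lower well luminescence so higher value means more inhibition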
# TTR act confirm: confirmation of human transthyretin transcription activators; 1,100 tested, under 10 active; shares compounds with TTR transcr act; activation, % at 16.7 µM; AID 1117280; SHSY5Y TTR promoter Gaussia luciferase, luminescence; 100% = purified Lucia enzyme wells, no cells;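 active = mean activation above a set limit taken from the earlier primary screen, cut at about 11% in these data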;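 note: 0% = DMSO-treated cells and 100% = recombinant Lucia luciferase without cells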
# * hit, by the source's call. Shown is part of a subset that was picked to be rich in hits.
SMILES,TTR transcr act,others
CCCCn1c(N)c(N(CC(C)C)C(=O)Cn2c(=O)oc3ccccc32)c(=O)[nH]c1=O,-1,
CCOCCCNC(=O)CN1C(=O)COc2ccc(S(=O)(=O)N3CCCC3)cc21,11*,TTR inh HuH7=-12;TTR act confirm=0
CSc1ccc(-c2csc(N3CCC(C(N)=O)CC3)n2)cc1,1,
Cc1nc(-c2cc(C#N)c(=O)[nH]c2C)cs1,16*,TTR inh HuH7=-12;TTR act confirm=1
COC(=O)[C@]12C[C@H](CC(=O)NCC34CC5CC(CC(C5)C3)C4)C(=O)N(Cc3cccc4ccccc34)C1=C[C@H](COCc1ccccc1)O[C@@H]2C,1,
COc1ccc(CNC(=O)CN(Cc2ccc(Cl)cc2)S(=O)(=O)c2ccccc2)cc1,1,
CCCCn1c(N)c(N(CC(C)C)C(=O)CN2C(=O)NC3(CC(C)CC(C)(C)C3)C2=O)c(=O)[nH]c1=O (stereo not given),11*,TTR inh HuH7=-3;TTR act confirm=0
O=C(OCC#CCSc1nnc(-c2cc3ccccc3cc2O)o1)c1ccc(F)cc1,0,
C[C@H]1[C@@H](OC(=O)Nc2ccc(C(F)(F)F)cc2)CC[C@@]23CCCN2C(=O)CCC[C@@H]13,0,
COc1ccc(CCC(=O)N2CCN(C3CCCCC3)CC2)cc1,14*,TTR inh HuH7=-14;TTR act confirm=0
COc1cc(C(=O)NCCCn2ccnc2)cc(OC)c1OC,-1,
CCCCn1c(N)c(N(CC(C)C)C(=O)C2CC(=O)N(c3ccc(C)cc3)C2)c(=O)[nH]c1=O (stereo not given),0,
CCC[C@H]1[C@@H](OC(=O)NCc2cccc(Cl)c2)CC[C@@]23CCCN2C(=O)CCC[C@@H]13,-2,
Nc1cc(C(=O)N2CCN(c3cccc(Cl)c3)CC2)ccc1N1CC2CC(C1)c1cccc(=O)n1C2 (stereo not given),-2,
C=CCN1C(=O)[C@H](CC(=O)NCc2cccs2)[C@@]2(C(=O)OCC)CCCC=C12,2,
CNC[C@H]1OCc2cnnn2CCCC(=O)N([C@@H](C)CO)C[C@@H]1C,1,
C[C@@H]1CN([C@@H](C)CO)C(=O)CCCn2nncc2CO[C@@H]1CN(C)C(=O)c1ccc(N2CCN(C)CC2)cc1,-1,
CC(C)[C@@H](C)/C=C/[C@@H](C)[C@H]1CC[C@@H]2[C@]1(C)CCC1[C@]23C=C[C@]2(C[C@@H](O)CC[C@]12C)N(C(=O)Cc1ccccc1)O3 (stereo not given in full),0,
CCOC(=O)C1=C(CS(=O)(=O)c2ccccc2)NC(=O)NC1c1ccccc1 (stereo not given),-1,
CC1(C)C=C2C(N(Cc3ccc4c(c3)OCO4)C(=N)N2C(=O)OCc2ccccc2)n2c(=O)n(-c3ccccc3)c(=O)n21 (stereo not given),1,
COc1ccc(/C=C/C(=O)OCC(=O)c2c(N)n(C)c(=O)n(C)c2=O)c(OC)c1,9.8*,TTR inh HuH7=0;TTR act confirm=0
Cc1ccc(N2C(=O)/C(=C/c3ccco3)SC2=S)cc1,-2,
Cc1nc2sc(C(c3ccc(Cl)cc3)N3CCOCC3)c(O)n2n1 (stereo not given),-1,
N/C(=N\OC(=O)c1ccccc1)c1cccnc1,10*,TTR inh HuH7=-11;TTR act confirm=2
COc1ccc(C2Nc3ccccc3C(=O)N2Cc2ccc(C)o2)cc1COc1c(C)cccc1C (stereo not given),0,
SMILES,TTR transcr act,others
Cc1cccc(CNC(=S)OCCN2CCCC23CCC(c2ccccc2)CC3)c1 (stereo not given),0,
O=C(Nc1ccc(Cl)cc1Cl)O[C@@H]1CC[C@@]23CCCN2C(=O)CCC[C@H]3C1,-2,
CC1CCc2sc3nc(NCc4ccco4)n4ncnc4c3c2C1 (stereo not given),2,
CN(C)C(CNC(=O)Cc1cccc(C(F)(F)F)c1)c1ccccc1 (stereo not given),15*,TTR inh HuH7=-12;TTR act confirm=0
O=C1CCC[C@H]2C[C@H](NCc3ccccc3F)CC[C@]23CCCN13,0,
N#Cc1c(F)cccc1NCc1cccs1,14*,TTR inh HuH7=-9;TTR act confirm=1
Cc1ccc(S(=O)(=O)N2[C@@H](c3ccc(F)cc3)C(C(=O)O)=CC[C@H]2c2cccc(Cl)c2)cc1,1,
CCCCCCCCN1C(=O)[C@@H](CC(=O)NCCCOC)C[C@@]2(C(=O)OC)C1=C[C@H](C(C)C)O[C@@H]2C1CC1,-1,
COCCCNC(=O)C[C@H]1C(=O)N(Cc2ccc(OC)cc2)C2=CCCCC[C@@]21C(=O)OC,7,
Brc1cccc(C2Nc3cccc4cccc(c34)N2)c1,-2,
Cc1ccc(-c2cc(C(=O)NC3CCCC3)no2)cc1,-2,
C[C@H]1[C@@H](OC(=O)Nc2ccc(Cl)cc2)CC[C@@]23CCCN2C(=O)CCC[C@@H]13,-1,
CNC[C@@H]1OCc2ccccc2-c2c(n(C)c3ccccc23)C(=O)N([C@@H](C)CO)C[C@@H]1C,-1,
CC12CN(C(=O)c3ccc([N+](=O)[O-])cc3)CC(C)(CN(C(=O)c3ccc([N+](=O)[O-])cc3)C1)C2=O,-1,
CCCCCCC(=O)NC1CCCCN(Cc2ccc(Cl)cc2)C1=O (stereo not given),0,
CCCCCCCCN1C(=O)[C@@H](CC(=O)NCc2cccc(C(F)(F)F)c2)C[C@@]2(C(=O)OC)C1=C[C@H](C(C)C)O[C@@H]2C1CC1,-1,
COc1ccccc1NC(=S)OCCN1CCCC12CCC(c1ccccc1)CC2 (stereo not given),1,
CN(C)CC#Cc1cncc(C(=O)NNC(=O)Nc2ccc(Cl)cc2)c1,10*,TTR inh HuH7=-14;TTR act confirm=2
CCOc1ccc(CCNC(=O)c2ccc(Oc3ccccc3)cc2)cc1OCC,0,
Nc1ncnc2c1ncn2CCN1CCOCC1,13*,TTR inh HuH7=-5;TTR act confirm=0
COc1cc(C(=O)NC(C)c2cccc3ccccc23)cc(OC)c1OC (stereo not given),18*,TTR inh HuH7=-35;TTR act confirm=0
CC1(C)CC(=O)C2=C(C1)N=C1SCCC(=O)N1C2c1ccccc1 (stereo not given),-1,
CC(=O)O[C@H]1C=C[C@@H](NC(=O)OC(C)(C)C)C1,2,
O=C(Nc1ccc(F)cc1)OCc1cn(Cc2cccc(F)c2)nn1,0,
CNCCCNC(=O)c1ccc(/C=N/O)nc1,-1,
SMILES,TTR transcr act,others
C=CCN1C(=O)[C@@H](CC(=O)NCCCOCCCC)[C@]2(C(=O)OC)CCCCC=C12,2,
O=C(NC1CCCCN(Cc2ccc(Cl)cc2)C1=O)c1cccc(F)c1 (stereo not given),1,
O=C(CCC1CCCC1)N=C1SC2CS(=O)(=O)CC2N1c1ccccc1F (stereo not given),13*,TTR inh HuH7=-2;TTR act confirm=-1
COC(=O)c1cc(-c2cc(Cl)cc(Cl)c2)c(=O)n2c1CCC2,4,
COc1cc(Br)c(C(C)NC(=O)c2cccc(Br)c2)cc1OC (stereo not given),-1,
CCOC(=O)[C@]12CCCC=C1N(Cc1ccc(OC)cc1)C(=O)[C@@H]2CC(=O)NCCc1ccccc1OC,-1,
C[C@H]1C2CC(OC(=O)Nc3ccc(C#N)cc3)C(C2)[C@H]2CCCCN21 (stereo not given in full),0,
O=C(COCc1ccccc1)NC1CCCCN(Cc2ccc(Cl)cc2)C1=O (stereo not given),1,
CC(C)Cc1nnc(NC(=O)CCN2C(=O)c3ccccc3C2=O)s1,0,
O=C(NCc1ccccn1)[C@@H]1CCCN1C(=O)[C@@H]1CCCN1C(=O)c1cccc(Cl)c1,0,
O=C(/C=C/[C@H]1O[C@@H](n2cnc3c(NC(=O)c4ccccc4)ncnc32)[C@H](O)[C@@H]1O)NCCc1ccc(F)cc1,21*,TTR inh HuH7=-22;TTR act confirm=0
CCN(CC)S(=O)(=O)c1cc(NS(=O)(=O)c2cccc(Cl)c2Cl)ccc1C,-2,
C/C(=N\NC(=O)c1cccs1)c1cccnc1,9.9*,TTR inh HuH7=-5;TTR act confirm=0
Cc1ccc2nc(SCC(=O)c3ccc(Cl)cc3)nc(=O)n2c1,2,
Cc1ccc(C(C)C)c(OCC(=O)OCC(=O)c2c(N)n(C)c(=O)n(C)c2=O)c1,-1,
O=C(Nc1cccc(F)c1)O[C@@H]1CC[C@@]23CCCN2C(=O)CCC[C@H]3C1,1,
